Measurements published in PubChem BioAssay AID2156 (Johns Hopkins Ion Channel Center, 2009).
Out of some 310,000 compounds screened, about 3,400 (1.1%) were called active. The sample as a whole holds a higher share of actives than the screen did. A number with no mark means an inactive call.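 Rule for the calls: active = fluorescence ratio B-score at most minus 3 library SDs, with starting brightness B-score within 2 library SDs (cut at about -5.5 in these data); inactive = the rest, inconclusive results apart.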

Each compound was assayed against Potassium voltage-gated channel subfamily KQT member 2 (Rattus norvegicus) (UniProt O88943) (assay: KCNQ2 channel blockers in CHO-K1 cells – cell-based, FluxOR thallium flux, B-score, primary screen (AID 2156)). Details: 20 min, at 10 µM; stronger effect = lower value.
Chain of Potassium voltage-gated channel subfamily KQT member 2 (Rattus norvegicus) (O88943 whole entry, looked up): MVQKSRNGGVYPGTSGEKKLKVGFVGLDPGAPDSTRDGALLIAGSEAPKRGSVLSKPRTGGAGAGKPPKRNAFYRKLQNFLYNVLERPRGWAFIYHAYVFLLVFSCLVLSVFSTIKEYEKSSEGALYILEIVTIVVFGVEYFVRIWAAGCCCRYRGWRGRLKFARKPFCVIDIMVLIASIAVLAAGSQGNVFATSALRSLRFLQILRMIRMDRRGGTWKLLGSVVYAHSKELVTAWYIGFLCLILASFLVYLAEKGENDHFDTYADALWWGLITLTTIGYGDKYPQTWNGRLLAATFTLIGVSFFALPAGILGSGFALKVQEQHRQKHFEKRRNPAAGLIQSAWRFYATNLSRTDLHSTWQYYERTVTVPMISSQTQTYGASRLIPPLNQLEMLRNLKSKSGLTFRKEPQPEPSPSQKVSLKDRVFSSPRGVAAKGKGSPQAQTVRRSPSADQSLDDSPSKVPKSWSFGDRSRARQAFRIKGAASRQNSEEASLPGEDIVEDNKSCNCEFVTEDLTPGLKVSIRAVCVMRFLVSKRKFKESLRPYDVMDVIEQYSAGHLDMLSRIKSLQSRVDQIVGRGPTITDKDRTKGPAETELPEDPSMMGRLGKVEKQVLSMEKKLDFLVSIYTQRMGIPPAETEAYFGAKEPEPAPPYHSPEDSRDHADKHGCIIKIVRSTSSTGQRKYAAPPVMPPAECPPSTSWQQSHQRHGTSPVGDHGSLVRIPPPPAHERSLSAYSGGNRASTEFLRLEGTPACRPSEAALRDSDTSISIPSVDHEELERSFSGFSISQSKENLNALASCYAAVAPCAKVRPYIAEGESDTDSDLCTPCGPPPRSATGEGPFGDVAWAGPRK

**Q.** How did the B-score turn out when `Cc1ccc(C)c(OCCC(=O)Nc2cccc(S(=O)(=O)N3CCCC3)c2)c1` was run?
**A.** Its B-score is “inactive”.

**Q.** `COc1ccc(C(CNC(=O)COc2ccc([N+](=O)[O-])cc2)N2CCCCC2)cc1` (configuration not stated) was tested. Which B-score did it give?
**A.** The B-score was -0.69.

**Q.** How did the B-score turn out when `COc1ccc(-c2nnc(SCC(=O)Nc3cccnc3Cl)n2C)cc1` was run?
**A.** The B-score was “inactive”.

**Q.** `CC(c1ccco1)N(C(=O)Nc1ccccc1)C1CCCCC1` (configuration not stated) was tested. Which B-score did it give?
**A.** Its B-score is -5.91 (active).

**Q.** For `Cc1cc(C)cc(NC(=O)COc2coc(CN3CCN(c4ccccc4)CC3)cc2=O)c1`, which B-score is on record?
**A.** Its B-score is “inactive”.

**Q.** How did the B-score turn out when `Clc1ccccc1CSc1nnc(-c2ccco2)c(-c2ccco2)n1` was run?
**A.** The B-score was -9.12 (active).

**Q.** With `N#Cc1cccc(OC(=O)c2ccc3c(=O)n4c(nc3c2)CCC4)c1` as the compound, how does the B-score read?
**A.** Its B-score is -0.01.

**Q.** How did the B-score turn out when `CCOC(=O)c1c(NC(=O)C2(C)Cc3ccccc3C(=O)O2)sc2c1CCCC2` (configuration not stated) was run?
**A.** Its B-score is -5.8 (active).

**Q.** Which B-score does the source give for `Cc1cccc(-n2cc(CN3CCN(C(=O)c4ncn[nH]4)CC3)c(-c3cccc(F)c3)n2)c1` here?
**A.** The B-score was -8.35 (active).

**Q.** Which B-score does the source give for `CN(CC(=O)Nc1cccc(F)c1)C(=O)C1=COCCO1` here?
**A.** Its B-score is -0.61.

**Q.** With `Cc1ccc(C(=O)NC2CCCC(C)C2C)cc1S(=O)(=O)N1CCCCC1` (configuration not stated) as the compound, how does the B-score read?
**A.** Its B-score is -3.09.

**Q.** With `CCc1ccc(CN2C(=O)c3ccccc3C2C(=O)NCC2CCCO2)cc1` (configuration not stated) as the compound, how does the B-score read?
**A.** Its B-score is “inactive”.

**Q.** How did the B-score turn out when `O=C(CCNC(=O)c1ccc(Br)cc1)Nc1cccc(S(=O)(=O)N2CCCCC2)c1` was run?
**A.** The B-score was -0.11.

**Q.** `O=C(NC1CCCCC1)c1ccc(-c2ccc(Cl)cc2)o1` was tested. Which B-score did it give?
**A.** The B-score was -3.97.

**Q.** With `Cc1cc(C)c(NC(=O)C[N+](C)(C)CC(O)COc2cccc3ccccc23)c(C)c1` (configuration not stated) as the compound, how does the B-score read?
**A.** Its B-score is “inactive”.

**Q.** With `Cc1ccc(SCC(=O)c2cc(C)c(OC(=S)N(C)C)c(C)c2)cc1` as the compound, how does the B-score read?
**A.** Its B-score is -7.36 (active).

**Q.** For `Cc1c(C(=O)NCCCc2ccccc2)cccc1[N+](=O)[O-]`, which B-score is on record?
**A.** The B-score was -1.07.

**Q.** `CN1CCN(C(=O)C2=C[C@H](c3ccc4c(c3)OCO4)C[C@H](OCc3ccc(CO)cc3)O2)CC1` was tested. Which B-score did it give?
**A.** Its B-score is -0.01.

**Q.** With `c1ccc(-c2cc(N3CCCCC3)c3ccccc3n2)cc1` as the compound, how does the B-score read?
**A.** Its B-score is -0.16.

**Q.** Which B-score does the source give for `O=C(CNC(=O)C12CC3CC(CC(C3)C1)C2)OCC(=O)N1CCCCC1` here?
**A.** Its B-score is “inactive”.

**Q.** Which B-score does the source give for `C=CCOC(=O)C1=C(C)OC(N)=C(C#N)C1c1ccc(F)cc1` (configuration not stated) here?
**A.** Its B-score is “inactive”.

**Q.** For `Cc1cc(C)c(-c2csc(NC(=O)CCCc3nc4ccccc4c(=O)[nH]3)n2)c(C)c1`, which B-score is on record?
**A.** Its B-score is “inactive”.

**Q.** For `CN(c1ccc(OCC(=O)O)cc1)S(=O)(=O)c1ccc2ccccc2c1`, which B-score is on record?
**A.** Its B-score is -1.18.

**Q.** With `O=C(c1ccc(Cl)s1)N(Cc1nnc(-c2ccccc2Cl)o1)C1CC1` as the compound, how does the B-score read?
**A.** Its B-score is -0.68.

**Q.** Which B-score does the source give for `Nc1ccccc1SC(C[N+](=O)[O-])c1ccccc1` (configuration not stated) here?
**A.** Its B-score is -7.63 (active).

**Q.** How did the B-score turn out when `COc1cc(C(=O)NCC(=O)N2CC=C(c3ccccc3)CC2)cc(OC)c1OC` was run?
**A.** Its B-score is “inactive”.

**Q.** How did the B-score turn out when `CCOC(=O)c1c(NC(=O)CCC(=O)NCc2ccco2)sc2c1CCCC2` was run?
**A.** The B-score was “inactive”.
